Here are results for 36 molecules from ChEMBL document CHEMBL1157539, “Thousands of chemical starting points for antimalarial lead identification” (Nature, 2010).

Where “and” joins values, the source holds several entries; their conditions need not be identical. Identical values can stand only once.

The test has as its system HepG2. In words: GSK_TCMDC: Percent inhibition of human HepG2 cell line. Test compounds present at 10uM. The class given is functional.
The Inhibition is the relative decrease from the control value, in per cent. Higher therefore signals a strong effect. For the molecule `O=C(NC1CCCCC1)c1ccc(O)c(-c2cccc(C(F)(F)F)c2)c1`, the Inhibition stood at 8%.

On to `CC(=O)Nc1ncc(C(=O)Nc2ccc(-c3cccc(-c4nc5cc(C(F)(F)F)ccc5[nH]4)c3)cc2)s1`, for which the Inhibition is 79%.

`CC(=O)Nc1nc(C(=O)Nc2ccc(-c3cccc(-c4nc5cc(C(F)(F)F)ccc5[nH]4)c3)cc2)cs1`: the Inhibition worked out at 79%.

Turning to `COc1ccc2nccc([C@H](O)CN3CCC(NCc4nc5cccc(F)c5[nH]4)CC3)c2c1.O=C(O)C(=O)O`, the Inhibition is 0%.

In the case of `O=C(O)C1CC(=O)N(c2ccc(Cl)cc2)C1` (stereo unspecified), the Inhibition is on record as 51%.

With `COc1cccc(CN2CCCC(CCC(=O)Nc3ccc(C(F)(F)F)cc3)C2)c1O` (stereo unspecified), the Inhibition amounted to 15%.

Consider `COc1ccc2nccc([C@@H](O)CN3CCC(NC(=O)C(c4cc5ccccc5o4)N4CCN(c5ccccc5)CC4)CC3)c2c1` (stereo partly specified), for which the Inhibition stood at 19%.

Regarding `CCC(C)NC(=O)Nc1ccc(-c2cccc(-c3nc4ccccc4[nH]3)c2)cc1` (stereo unspecified), the Inhibition was determined as 41%.

Regarding `CC(C)Cn1c(Sc2ccc(C#N)c([N+](=O)[O-])c2)nnc1-c1cccc(Cl)c1`, the Inhibition is recorded as 24%.

In the case of `COc1cccc(-c2nc3c(N4CCN(c5ccncc5)CC4)cccc3n2CC2CCCCCN2)n1.O=C(O)C(F)(F)F` (stereo unspecified), the Inhibition was found to be 12%.

In the case of `CC(C)CCNc1nc(NCCc2ccccc2)c2cc(O)ccc2n1`, the Inhibition is listed as 6%.

For the molecule `Cl.Nc1ccc(-c2nc3c(ccc4ccccc43)[nH]2)cc1`, the Inhibition was 0%.

`COc1ccc(C=CC(=O)NC(=O)c2ccccc2OC(=O)c2ccccc2)cc1OC` came in with an Inhibition of 12%.

`N=C(Nc1nc(-c2ccccn2)cc2ccccc12)c1cccc(Cl)c1`: the Inhibition was 54%.

Turning to `CCC(CC(NCCCCNC(=O)c1ccc(NC(=O)c2ccc(Cl)cc2)cc1)c1ccccc1)c1ccccc1OC` (stereo unspecified), the Inhibition is 23% and 10%.

The molecule `COc1ccc2nccc([C@@H](O)CN3CCC(NCCNc4ccccn4)CC3)c2c1.O=C(O)C(=O)O` yielded an Inhibition of 18%.

In turn, `O=C(Nc1ccc(Cl)cc1)c1ccc(CN2CCCN(Cc3ccc(F)cc3)CC2)cc1.O=C(O)C(F)(F)F` gave an Inhibition of 48%.

For `O=C(O)C(F)(F)F.Oc1ccc(CC2CCCN(c3nc(NCCCOc4ccccc4-c4ccccc4)nc(N4CCNCC4)n3)C2)cc1` (stereo unspecified), the Inhibition amounted to 56%.

`O=C(O)C(F)(F)F.c1cc(-c2ccc(CNCc3ccsc3)cc2)cc(-c2nc3ccccc3[nH]2)c1` returned an Inhibition of 46%.

For `COc1c(C2=CCN(CCCCNC(=O)c3ccc(-c4ccc(C#N)cc4)cc3)CC2)c(C)cc2c1C(C)(C)CCC2(C)C`, the Inhibition is reported as 18%.

`CCN(CC)CCN(Cc1ccc(-c2ccc(C(F)(F)F)cc2)cc1)C(=O)Cn1c(CCc2cccc(F)c2F)nc(=O)c2ccc(C)cc21.O=C(O)C(O)C(O)C(=O)O` yielded an Inhibition of 39%.

`CN(C)CCNCc1ccc(-c2ccc(-c3nc4cc(F)ccc4[nH]3)cc2)cc1.O=C(O)C(F)(F)F` returned an Inhibition of 8%.

In turn, `Cl.O=C1Nc2ccc3ncccc3c2/C1=C/Nc1ccc(N2CCN(CCO)CC2)cc1` had an Inhibition of 34%.

`CCNc1cc(C)nc(Nc2ccc(NS(=O)(=O)c3cc(OC)ccc3OC)cc2)n1` registered an Inhibition of 56%.

Molecule `Cn1cccc1C(=O)NCC(CCNc1cc(=O)c2ccccc2[nH]1)NCc1cc(Br)cc(Br)c1` (stereo unspecified) returned an Inhibition of 0%.

In turn, `CC(C)C[C@H](NC(=O)c1cc(-c2ccc(C(C)(C)C)cc2)no1)C(=O)O.CC(C)C[C@H](NC(=O)c1conc1-c1ccc(C(C)(C)C)cc1)C(=O)O` yielded an Inhibition of 3%.

For the molecule `CCCCCCCc1ccc(-c2c(C)[nH]c(C)c(Cl)c2=O)cn1`, the Inhibition was determined as 0%.

Molecule `COc1ccc(CC(Cc2ccc(OC)cc2)NCC(O)c2cccc(Cl)c2)cc1` (stereo unspecified) yielded an Inhibition of 11%.

Turning to `O=C(/C=C/c1ccc(Cl)c(Cl)c1)N1CCN(C(=O)Nc2ccc(F)c(Cl)c2)CC1`, the Inhibition amounted to 19%.

For the molecule `Cc1cc(NC2CCN(Cc3ccccc3)CC2)nc(NCCCCc2ccccc2)n1`, the Inhibition came out at 65%.

As for `COc1ccc(Nc2nccc(N3CCC(NC(=O)c4cc5ccccc5s4)C3)n2)cc1` (stereo unspecified), the Inhibition turned out to be 1%.

For `O=C(NCc1ccccc1)c1ccc(C(=O)NCC2CNCCO2)cc1.O=C(O)C(F)(F)F` (stereo unspecified), the Inhibition was 4%.

The molecule `CN1CCCC(CN2CCN(Cc3ccc(-c4cccc(-c5nc6ccccc6[nH]5)c4)cc3)CC2)C1.O=C(O)C(F)(F)F` (stereo unspecified) displayed an Inhibition of 57%.

The molecule `CCCc1cc(Cc2cnc(N)nc2N)cc(CCC)c1OC.Cl` gave an Inhibition of 18%.

For the molecule `Cc1ccc(O)c(C(=O)c2cc(C(=O)Nc3ccccc3C)c(=O)n(-c3ccccc3C)c2)c1`, the Inhibition was 0%.

In turn, `CC1(C)CCCC(=Cc2ccc(Br)cc2)C1(O)Cn1ccnc1` (stereo unspecified) had an Inhibition of 7%.
